High-throughput results as filed in PubChem BioAssay.
USP1 inh = USP1/UAF1 (human) deubiquitinase inhibition; recombinant USP1/UAF1, Ub-Rhodamine cleavage fluorescence; Potency, µM (titrated, usually from 57.1 µM), inactives show top-dose activity change, negative = inhibition, most hits filed as inhibitors; 390,000 compounds, 0.23% hits; further: potency means the concentration at half of the fitted maximal effect; on the % scale 0 is the no-effect control and ±100 the full control effect; nearly all actives have a fitted effect of over 60% in size
Target sequence (O94782 whole entry, looked up): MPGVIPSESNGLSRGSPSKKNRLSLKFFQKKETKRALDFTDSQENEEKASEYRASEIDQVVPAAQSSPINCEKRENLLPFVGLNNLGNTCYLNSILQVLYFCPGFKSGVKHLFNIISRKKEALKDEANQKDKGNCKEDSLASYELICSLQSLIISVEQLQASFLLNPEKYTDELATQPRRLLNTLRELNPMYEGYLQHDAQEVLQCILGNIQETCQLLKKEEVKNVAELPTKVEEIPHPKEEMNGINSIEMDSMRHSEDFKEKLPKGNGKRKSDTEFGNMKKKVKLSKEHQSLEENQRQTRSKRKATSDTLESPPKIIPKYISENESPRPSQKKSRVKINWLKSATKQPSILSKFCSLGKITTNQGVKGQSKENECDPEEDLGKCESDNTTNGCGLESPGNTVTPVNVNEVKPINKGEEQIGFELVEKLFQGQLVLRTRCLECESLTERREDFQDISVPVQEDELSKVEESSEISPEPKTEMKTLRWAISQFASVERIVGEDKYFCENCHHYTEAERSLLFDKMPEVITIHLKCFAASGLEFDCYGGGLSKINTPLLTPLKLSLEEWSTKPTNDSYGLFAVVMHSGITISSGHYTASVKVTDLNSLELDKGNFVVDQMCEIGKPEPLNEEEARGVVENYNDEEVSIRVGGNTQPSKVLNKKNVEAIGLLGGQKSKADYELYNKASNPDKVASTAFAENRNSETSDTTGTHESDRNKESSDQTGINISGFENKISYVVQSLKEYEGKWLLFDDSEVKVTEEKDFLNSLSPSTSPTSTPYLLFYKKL
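USP1/UAF1 complex at 1 nM was preincubated with compound for 15 min at room temperature, then Ub-Rho substrate (150nM final) was added. Fluorescence (480/540 nm) was read kinetically, 6 reads every 60 seconds.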
ATXN2 expr inh = ATXN2 expression inhibition; HEK-293 ATXN2-luciferase reporter, luminescence, 24 h; Potency, µM (titrated, usually from 57 µM), without a hit: top-dose activity change, negative = inhibition, usual class: inhibitors; 360,000 compounds, 0.72% hits; AID 1745845; further: potency means the concentration at half of the fitted maximal effect; on the % scale 0 is the no-effect control and ±100 the full control effect; nearly all actives have a fitted effect of over 55% in size
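qHTS (up to 57 uM final) was run with 24 h compound exposure of reporter cells at 37 °C. Each well was multiplexed: SteadyGlo luminescence measured ATXN2-luciferase expression after a fluorogenic Gly-Phe-AFC viability readout (25 uM final).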
S2 tox = cell viability loss in ATXN counter-screen; S2 cells (HEK-293 line with an ATXN2-luciferase reporter) viability, CellTiter-Fluor protease fluorescence, 24 h; Potency, µM (doses to about 56.7 µM), usual class: cytotoxic; 400,000 compounds, 0.49% hits; further: potency means the concentration at half of the fitted maximal effect; nearly all actives have a fitted effect of over 40% in size
IL-1B inflam inh = inflammasome signaling inhibition, IL-1 beta readout | THP-1 LPS/ATP IL-1B secretion, AlphaLISA, 16 h; active compounds read low | activity change, % at 57.5 µM | 360,000 compounds, 4.7% hits; in the data active means activity change below about -50%; inconclusive means mostly about -30% to -49%; further: on the % scale 0 is the no-effect control and ±100 the full control effect
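THP-1 cells pretreated 1 hr with compounds (up to 57.5 uM final), then stimulated with LPS (250 ng/mL final) plus ATP (1.25 mM final); secreted IL-1B measured by AlphaLISA after 16 hr, decreased signal indicating inhibition.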
USP2a inh = blocks human ubiquitin-specific protease USP2a. O75604. USP2 core, Ub-CHOP2 coupled fluorogenic reporter, 485/531. Potency, µM (highest dose often 38.3 µM), without a hit: at the highest dose activity change, negative = inhibition, usual class: inhibitors. 330,000 compounds, 0.01% hits. AID 463254;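 further: potency means the concentration at half of the fitted maximal effect; plate controls were DMSO wells for no effect and full inhibition by NEM control for full effect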
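USP2 core (10nM final) preincubated 30min RT with compound in 20mM Tris-HCl pH 8.0, 2mM CaCl2, 2mM beta-mercaptoethanol, 0.05% CHAPS; 25nM Ub-CHOP2 plus 25nM reporter substrate added, fluorescence (Ex485/Em531) read after 60min.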
The depositor's hits bear a star; i = inactive; ? = inconclusive; . = not tested or not shown; [ ] = another dose, or the depositor's remark. In the library only some 4.8% were active in any assay of this set; here they are far more common. Unless noted, the call rests on the fitted dose curve; in most records, active means well fitted curve in the direction sought with a large enough effect; inconclusive means small, poorly fitted or top-dose-only effect, or another doubt; inactive means no such curve, though single readings can be large; an effect the other way counts as inactive or inconclusive.

SMILES	USP1 inh	ATXN2 expr inh	S2 tox	IL-1B inflam inh	USP2a inh
CN1C(=O)/C(=C\C(=O)c2cccs2)c2ccccc21	-20%	?	?	-103*	7%
COc1cc(=O)n2c(c1C(=O)NC(C)c1ccco1)CCN(C(=O)c1ccc3c(c1)OCCO3)CC2 (centres undefined)	.	.	i	.	.
CC1(C)CC(N2CCN(Cc3ccccc3)CC2)=CC(=[N+]2CCCCC2)C1	-5%	?	i	-51*	-5%
CCN(CC)C(=O)CSc1ncnc2c(-c3cccs3)nsc12	-10%	29%	?	-60*	2%
Cc1ccc(-n2ncc(Br)c(Br)c2=O)cc1	-26%	?	21µM*	-99*	3%
Cc1cc2c(=O)n(Cc3ccco3)c(SCC(=O)NCc3ccco3)nc2s1	-13%	-13%	i	-1	-1%
CN(C)C(=O)[C@@H]1C[C@@H](Sc2nc3ccccc3[nH]2)CN1Cc1ccnc2ccccc12	.	.	i	.	.
COc1ccc(N=c2ssnc2Cl)cc1	-23%	-25%	?	-3	-1%
O=[N+]([O-])c1ccc(O)c(/C=N/Nc2ncnc3c2cnn3-c2ccccc2)c1	-13%	2.8µM*	?	202	4%
Cc1cc(C)cc(NC(=S)N2CCC(c3nc4ccccc4s3)CC2)c1	-5%	-17%	i	-1	1%
CCCCC[C@@H](C)N1C[C@@H](COCc2ccccc2)Oc2cc(N3CC[C@@H](O)C3)ccc2S1(=O)=O	.	?	.	-6	.
CCOC(=O)c1c(NC(=O)COc2ccc(Cl)cc2Cl)sc2c1CCCCC2	-6%	35%	i	.	.
O=C(c1cc(Cl)nc2ccccc12)N1CCN(S(=O)(=O)c2cccc(F)c2)CC1	-3%	1%	i	-3	1%
O=C(Cn1ccn(-c2ccc(F)cc2)c(=O)c1=O)Nc1ccc(F)cc1	7%	.	.	.	.
N#Cc1c(NC(=O)c2ccc([N+](=O)[O-])o2)sc2c1CCC2	-12%	?	?	-94*	4%
Clc1cccc(Cc2c(C3CCCCC3)nc3c4ccccc4ccn23)c1	.	9%	?	17	.
Cc1cc2[nH]c3ccccc3c2c(C)n1	-3%	?	i	-94*	4%
COc1ccccc1CNc1ncnc2sc(C(=O)N3CCN(C)CC3)c(C)c12	.	.	i	.	.
COc1cccc(-c2cc3nc(NCCCN(C)C)n(C)c(=O)c3s2)c1	.	-25%	i	-63*	.
CCCC(=O)OCCNc1cc(Sc2nccn2C)c2nonc2c1[N+](=O)[O-]	-10%	20µM*	.	-101*	3%
COc1ccc(N(Cc2cccs2)C(=O)c2ccc(Br)o2)cc1	-5%	.	.	.	.
Cc1c(CC(=O)NCc2ccccc2Cl)c(=O)oc2cc(O)ccc12	-20%	13%	.	.	.
COc1ccccc1NC(=O)c1cc2ccc(O)cc2o/c1=N\O	-13%	19%	i	-63*	-1%
COc1ccccc1-c1cc(C(F)(F)F)nc(S(=O)(=O)CCCC(=O)NCc2ccc(F)cc2)n1	-10%	?	.	-100*	3%
COc1ccc(-n2nc3c(N4CCC(C(=O)NCCc5ccccc5C)CC4)nnc(C)c3c2C)cc1	-21%	?	?	-83*	2%
SMILES	USP1 inh	ATXN2 expr inh	S2 tox	IL-1B inflam inh	USP2a inh
CN(CC(=O)Nc1ccc(Cl)c(C(F)(F)F)c1)C(=O)Cc1cccs1	-14%	-17%	i	?	-2%
CC[n+]1c(C=C2C=C(C)OC(C)=C2)sc2ccccc21	-19%	11µM*	?	-95*	0%
O=Nc1c(O)[nH]c2ccc(Cl)cc12	-13%	-6%	i	-72*	-4%
Nc1ncnc2c(C3OC(CO)C(O)C3O)c[nH]c12 (centres undefined)	-20%	?	.	-104*	.
COc1ccc(Cc2[nH]n3c(=O)cc(C)nc3c2-c2ccccc2)cc1	?	?	?	72	-1%
CCN1C(=O)C(CC(=O)Nc2ccc(F)cc2)N(Cc2ccco2)C1=S (centres undefined)	-8%	-22%	i	-4	0%
CN(C)c1ccc(C(=S)NC2CCCCC2)cc1	-5%	36%	i	-12	-2%
O=C(c1ccccc1)N1N=C(c2ccccc2)CC1(O)C(F)(F)F (centres undefined)	-9%	.	.	1	-1%
CCOC(=O)COc1ccccc1/C=C1/NC(=O)NC1=O	-22%	-3%	i	?	-1%
O=S(=O)(O)c1cc(O)c2c(O)c(N=Nc3cc(Cl)ccc3O)c(S(=O)(=O)O)cc2c1	?	?	8.9µM*	-30	-13%
CCN(CC)S(=O)(=O)c1ccc(N2CCc3ccccc3C2)nc1	-25%	-14%	i	-101*	-11%
CC1(C)CC(=O)C=C(c2ccc(COC(=O)c3ccc(-c4ccccc4)cc3)cc2)C1=O	-24%	12%	i	15	.
COc1ccc(/C=N/NC(=S)NCCc2ccccc2)cc1	-12%	.	i	24	-9%
CC(NCCC1(Cc2ccccc2Cl)CCOC(C)(C)C1)c1cccs1 (centres undefined)	-13%	-22%	i	-54*	-10%
O=C(/C=C/c1ccc(F)cc1)N1CCCN(C(=O)/C=C/c2ccc(F)cc2)CC1	-18%	9%	i	-25	3%
O=C(Cc1coc2cc3c(cc12)CCC3)NCC1(N2CCCCC2)CCCCC1	4%	1%[11.3 µM]	i	-82*	-1%
CC1(C)CC(=O)C2=C(C1)NC1=C(C(=O)c3ccccc31)C2c1ccc(Cl)cc1 (centres undefined)	-13%	0%	?	-54*	-8%
COC(=O)c1cn([C@@H]2C[C@@H](C(=O)Nc3cccc(SC)c3)N(C3CCCC3)C2)nn1	.	.	i	.	.
O=C(C=CC#Cc1cccc(NS(=O)(=O)c2ccccc2)c1)NO	.	-55%	.	.	.
COc1cc(-c2nc(C)cnc2C)cc2c1OCCN(C(=O)Cn1nc(-c3ccccc3)c3ccccc3c1=O)C2	.	.	i	.	.
N=C1/C(=C\c2coc3ccc(O)cc3c2=O)C(=O)N=C2SC=CN12	28µM*	-1%	?	-9	?
